# From the supplement of paper PMC6555819
# Experiments:
# Test in all cases: PBM binding z-score (relative to random genomic background probes); higher = stronger binding; sequences stand for … in GC…GCGATTGACAGCGTAGAATGAAGG
# [1] = system: FXR:RXRa (NR concentration 270 nM, RXRa partner concentration 90 nM)
# Procedure, shortened: (§1)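 Custom Agilent 4×180K protein-binding microarrays carried double-stranded probes. Their 34-nt variable regions held direct-repeat seeds, single-nucleotide variants, half-site ablations and random human genomic background sequences. Arrays were incubated 1 h with ligand-free nuclear receptor dimers in PBS pH 7.4, 2% milk, 0.02% Triton X-100, 1 mM DTT, 0.2 mg/mL BSA and 0.4 mg/ml salmon testes DNA. Antibodies against each partner (one per run) detected binding, and scanned fluorescence was regression-normalized. Binding z-scores use random background probes as reference.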
# [2] = system: LXRa:RXRa (NR concentration 270 nM, RXRa partner concentration 90 nM)
# Procedure, shortened: as §1
# [3] = system: LXRa homodimer (NR concentration 270 nM)
# Procedure, shortened: as §1
# [4] = system: LXRb:RXRa (NR concentration 270 nM, RXRa partner concentration 90 nM)
# Procedure, shortened: as §1
# [5] = system: LXRb homodimer (NR concentration 270 nM)
# Procedure, shortened: as §1
# [6] = system: PPARa:RXRa (NR concentration 270 nM, RXRa partner concentration 90 nM)
# Procedure, shortened: as §1
# [7] = system: PPARg:RXRa (NR concentration 180 nM, RXRa partner concentration 90 nM)
# Procedure, shortened: as §1
# [8] = system: PPARg:RXRa 270nM:90nM, anti-RXR (NR concentration 270 nM, RXRa partner concentration 90 nM)
# Procedure, shortened: as §1
# [9] = system: PPARg:RXRa 30nM:10nM, anti-RXR (NR concentration 30 nM, RXRa partner concentration 10 nM)
# Procedure, shortened: as §1
# [10] = system: PPARg:RXRa 90nM:30nM, anti-RXR (NR concentration 90 nM, RXRa partner concentration 30 nM)
# Procedure, shortened: as §1
# [11] = system: PPARg:RXRa DBDmut IVT, anti-RXR (DBD mutation: RXRa K156A/R161A, NR concentration 270 nM, RXRa partner concentration 90 nM)
# Procedure, shortened: as §1
# [12] = system: PPARg:RXRa IVT, anti-PPARg (NR concentration 270 nM, RXRa partner concentration 90 nM)
# Procedure, shortened: as §1
# [13] = system: PPARg DBDmut:RXRa IVT, anti-PPARg (DBD mutation: PPARg1 K132A/R137A, NR concentration 270 nM, RXRa partner concentration 90 nM)
# Procedure, shortened: as §1
# [14] = system: PPARg DBDmut IVT, anti-PPARg (DBD mutation: PPARg1 K132A/R137A, NR concentration 270 nM)
# Procedure, shortened: as §1
# [15] = system: PPARg homodimer (NR concentration 180 nM)
# Procedure, shortened: as §1
# [16] = system: PXR homodimer (NR concentration 270 nM)
# Procedure, shortened: as §1
# [17] = system: RARa:RXR (NR concentration 270 nM, RXRa partner concentration 90 nM)
# Procedure, shortened: as §1
# [18] = system: RARa homodimer (NR concentration 270 nM)
# Procedure, shortened: as §1
# [19] = system: RARb:RXRa (NR concentration 270 nM, RXRa partner concentration 90 nM)
# Procedure, shortened: as §1
# [20] = system: PXR:RXRa (NR concentration 270 nM, RXRa partner concentration 90 nM)
# Procedure, shortened: as §1
sequence,measurement,setting,value
AATACAGGGTCACTTGGCCAGAGTAGGTACGAAT,PBM binding z-score,[1],6.52
same,PBM binding z-score,[2],5.13
same,PBM binding z-score,[3],1.39
same,PBM binding z-score,[4],4.27
same,PBM binding z-score,[5],1.54
same,PBM binding z-score,[6],5.49
same,PBM binding z-score,[7],5.84
same,PBM binding z-score,[8],5.4
same,PBM binding z-score,[9],2.24
same,PBM binding z-score,[10],4.19
same,PBM binding z-score,[11],2.55
same,PBM binding z-score,[12],4.18
same,PBM binding z-score,[13],1.56
same,PBM binding z-score,[14],1.27
same,PBM binding z-score,[15],1.58
same,PBM binding z-score,[16],0.166
same,PBM binding z-score,[17],4.1
same,PBM binding z-score,[18],0.292
same,PBM binding z-score,[19],4.23
CTTTACGGGTCAAGGTTATAGCACGGGTGGTACG,PBM binding z-score,[1],5.72
same,PBM binding z-score,[2],4.66
same,PBM binding z-score,[3],1.01
same,PBM binding z-score,[4],3.35
same,PBM binding z-score,[5],0.665
same,PBM binding z-score,[6],5.26
same,PBM binding z-score,[7],5.26
same,PBM binding z-score,[8],5.41
same,PBM binding z-score,[9],2.59
same,PBM binding z-score,[10],4.51
same,PBM binding z-score,[11],3.74
same,PBM binding z-score,[12],4.39
same,PBM binding z-score,[13],1.72
same,PBM binding z-score,[14],1.23
same,PBM binding z-score,[15],2.84
same,PBM binding z-score,[16],0.731
same,PBM binding z-score,[17],4.6
same,PBM binding z-score,[18],0.604
same,PBM binding z-score,[19],4.17
CCTACTGGGTCATTCAGAGGTCATTGATCATATG,PBM binding z-score,[1],5.47
same,PBM binding z-score,[2],6.23
same,PBM binding z-score,[3],6.38
same,PBM binding z-score,[4],5.36
same,PBM binding z-score,[5],1.42
same,PBM binding z-score,[6],5.41
same,PBM binding z-score,[7],6.55
same,PBM binding z-score,[8],5.9
same,PBM binding z-score,[9],3.21
same,PBM binding z-score,[10],5.33
same,PBM binding z-score,[11],6.17
same,PBM binding z-score,[12],7.04
same,PBM binding z-score,[13],1.98
same,PBM binding z-score,[14],0.698
same,PBM binding z-score,[15],6.37
same,PBM binding z-score,[16],3.7
same,PBM binding z-score,[18],1.17
same,PBM binding z-score,[19],4.51
CCGTACGGGTCAAGGTTATAGCACGGGTGGTACG,PBM binding z-score,[1],5.23
same,PBM binding z-score,[2],3.78
same,PBM binding z-score,[3],-0.221
same,PBM binding z-score,[4],3.11
same,PBM binding z-score,[5],-0.132
same,PBM binding z-score,[6],4.76
same,PBM binding z-score,[7],4.03
same,PBM binding z-score,[8],4.28
same,PBM binding z-score,[9],1.2
same,PBM binding z-score,[10],2.77
same,PBM binding z-score,[11],0.0598
same,PBM binding z-score,[12],2.11
same,PBM binding z-score,[13],-0.559
same,PBM binding z-score,[14],-1.41
same,PBM binding z-score,[15],1.37
same,PBM binding z-score,[16],0.0308
same,PBM binding z-score,[17],4.49
same,PBM binding z-score,[18],-0.0555
same,PBM binding z-score,[19],4.09
AATACAGGGTCGCTAGGCCAGAGTAGGTACGAAT,PBM binding z-score,[1],0.424
same,PBM binding z-score,[2],0.524
same,PBM binding z-score,[3],-0.204
same,PBM binding z-score,[4],0.525
same,PBM binding z-score,[5],-0.053
same,PBM binding z-score,[6],1.37
same,PBM binding z-score,[7],1.05
same,PBM binding z-score,[8],0.765
same,PBM binding z-score,[9],0.105
same,PBM binding z-score,[10],0.482
same,PBM binding z-score,[11],0.129
same,PBM binding z-score,[12],1.16
same,PBM binding z-score,[13],0.521
same,PBM binding z-score,[14],-0.263
same,PBM binding z-score,[15],0.213
same,PBM binding z-score,[16],-0.199
same,PBM binding z-score,[17],0.9
same,PBM binding z-score,[18],0.178
same,PBM binding z-score,[19],1.49
ATCGAAAGGTCGAAGGTGACTATACCCACCCGAA,PBM binding z-score,[1],4.54
same,PBM binding z-score,[2],3.72
same,PBM binding z-score,[3],0.344
same,PBM binding z-score,[4],3.07
same,PBM binding z-score,[5],0.925
same,PBM binding z-score,[6],4.92
same,PBM binding z-score,[7],5.16
same,PBM binding z-score,[8],5
same,PBM binding z-score,[9],2.71
same,PBM binding z-score,[10],4.38
same,PBM binding z-score,[11],0.283
same,PBM binding z-score,[12],2.43
same,PBM binding z-score,[13],0.926
same,PBM binding z-score,[14],0.616
same,PBM binding z-score,[15],2.37
same,PBM binding z-score,[16],0.106
same,PBM binding z-score,[17],4.31
same,PBM binding z-score,[18],0.973
same,PBM binding z-score,[19],3.79
GCTTACGGGTGAAAGGTTATAGCATGAATAGAAT,PBM binding z-score,[1],2.96
same,PBM binding z-score,[2],2.79
same,PBM binding z-score,[3],0.142
same,PBM binding z-score,[4],3
same,PBM binding z-score,[5],-0.294
same,PBM binding z-score,[6],5.7
same,PBM binding z-score,[7],9.88
same,PBM binding z-score,[8],8.08
same,PBM binding z-score,[9],7.78
same,PBM binding z-score,[10],8.71
same,PBM binding z-score,[11],3.24
same,PBM binding z-score,[12],4.67
same,PBM binding z-score,[13],0.644
same,PBM binding z-score,[14],0.4
same,PBM binding z-score,[15],1.72
same,PBM binding z-score,[16],0.0936
same,PBM binding z-score,[17],4.93
same,PBM binding z-score,[18],0.6
same,PBM binding z-score,[19],2.14
ATATGTAGGTTAGGGTCAATCAGAAAGTAGGGAA,PBM binding z-score,[1],4.67
same,PBM binding z-score,[2],3.66
same,PBM binding z-score,[3],0.491
same,PBM binding z-score,[4],3.9
same,PBM binding z-score,[5],1.23
same,PBM binding z-score,[6],5.48
same,PBM binding z-score,[7],7.67
same,PBM binding z-score,[8],6.41
same,PBM binding z-score,[9],3.89
same,PBM binding z-score,[10],5.93
same,PBM binding z-score,[11],6.1
same,PBM binding z-score,[12],6.62
same,PBM binding z-score,[14],1.96
same,PBM binding z-score,[15],2.82
same,PBM binding z-score,[20],3.61
same,PBM binding z-score,[16],1.38
same,PBM binding z-score,[17],4.43
same,PBM binding z-score,[18],1.88
same,PBM binding z-score,[19],3.59
